# About 79,000 compounds went through this panel and 15% of them were active in at least one assay; those are over-represented in the sample as a whole. Unmarked numbers belong to inactive results. Activity calls are given as the source filed them. Rule as the data show it: active = growth inhibition above about 70%; inactive = the rest.
# Key:
# [1] = NCI Yeast Anticancer Drug Screen. Data for the wt1 strain (AID 149);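 also: 0% = growth of vehicle-treated wt1 cultures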; conditions: S. cerevisiae wt1 strain (SPY 50644) growth inhibition, hits give high values
# Method in brief: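 wt1 strain grown with compound or vehicle; inhibition taken from the growth difference.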
# [2] = NCI Yeast Anticancer Drug Screen. Data for the rad50EPP+ strain (AID 151);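 also: 0% = growth of vehicle-treated control cultures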; conditions: S. cerevisiae rad50 mutant strain, hits give high values
# Method in brief: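 Read-out is yeast growth inhibition relative to vehicle; cells used were the rad50EPP+ strain.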
# [3] = NCI Yeast Anticancer Drug Screen. Data for the rad50 strain (AID 155);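 also: 0% = growth of vehicle-only cultures of the same strain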; conditions: S. cerevisiae rad50 strain growth inhibition, hits give high values
# Method in brief: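 DNA repair mutant yeast, compound exposure, growth read-out; inhibition is taken relative to vehicle.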
# [4] = NCI Yeast Anticancer Drug Screen. Data for the mec2-1 strain (AID 157); conditions: S. cerevisiae mec2-1 strain, hits give high values
# Method in brief: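 Using mec2-1 yeast: add compound, measure growth, express inhibition versus vehicle-treated cultures.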
# [5] = NCI Yeast Anticancer Drug Screen. Data for the rad14 strain (AID 159);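 also: 0% = growth of vehicle-treated control cultures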; conditions: S. cerevisiae rad14 strain growth inhibition, hits give high values
# Method in brief: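 DNA repair-defective yeast, compound-exposed; % growth inhibition derived by comparison with vehicle-treated controls.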
# [6] = NCI Yeast Anticancer Drug Screen. Data for the sgs1 mgt1 strain (AID 161);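 also: 0% = growth of cultures given vehicle only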; conditions: S. cerevisiae sgs1 mgt1 strain, hits give high values
# Method in brief: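 Yeast cells carrying a defined DNA-repair defect were exposed to test compounds. Growth inhibition was measured relative to vehicle-treated controls.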
# [7] = NCI Yeast Anticancer Drug Screen. Data for the CLN2oe strain (AID 163);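 also: 0% = growth of vehicle-only control cultures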; conditions: S. cerevisiae CLN2oe strain, hits give high values
# Method in brief: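 Whole-cell yeast growth assay. A strain engineered for altered cell-cycle control received compound, and inhibition relative to vehicle-treated cultures was recorded.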
# [8] = NCI Yeast Anticancer Drug Screen. Data for the cln2 rad14 strain (AID 165);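 also: 0% = growth equal to vehicle treated cultures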; conditions: S. cerevisiae cln2 rad14 strain, hits give high values
# Method in brief: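 Yeast strain cln2 rad14, bearing defects in cell cycle control and DNA repair, serves as the test system; values reflect growth inhibition compared with vehicle.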
# [9] = NCI Yeast Anticancer Drug Screen. Data for the bub3 strain (AID 167); conditions: S. cerevisiae bub3 mutant strain, hits give high values
# Method in brief: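 In this screen, a yeast mutant lacking normal mitotic checkpoint function is challenged with compound. Relative growth versus vehicle gives the inhibition value.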
# [10] = NCI Yeast Anticancer Drug Screen. Data for the wt2 strain (AID 169);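 also: 0% = growth of vehicle-treated yeast cultures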; conditions: S. cerevisiae wt2 strain growth inhibition, hits give high values
# Method in brief: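 Treated yeast vs. vehicle-treated yeast: growth inhibition determined.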
# [11] = NCI Yeast Anticancer Drug Screen. Data for the mlh1 strain (AID 171);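 also: 0% = growth of vehicle-treated control cultures of the same strain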; conditions: S. cerevisiae mlh1 strain growth inhibition, hits give high values
# Method in brief: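 A yeast strain with a defined genetic lesion serves as the test organism. Cultures receive compound or vehicle, and growth is measured.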
# [12] = NCI Yeast Anticancer Drug Screen. Data for the sgs1 strain (AID 173);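 also: 0% = growth of vehicle-only control cultures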; conditions: S. cerevisiae sgs1 mutant, hits give high values
# Method in brief: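 A genetically defined yeast mutant is incubated with the test compound, and its growth is compared to that of the same strain given vehicle.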
# [13] = NCI Yeast Anticancer Drug Screen. Data for the mlh1 rad18 strain (AID 175); conditions: S. cerevisiae mlh1 rad18 strain growth inhibition, hits give high values
# Method in brief: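 Steps: expose repair-defective yeast to compound; measure growth; express inhibition against vehicle-treated controls.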
# [14] = NCI Yeast Anticancer Drug Screen. Data for the rad18 strain (AID 177); conditions: S. cerevisiae rad18 mutant growth inhibition, hits give high values
# Method in brief: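 Measured value is growth inhibition of a yeast strain bearing a DNA repair alteration, referenced to vehicle-treated cells.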
# [15] = NCI Yeast Anticancer Drug Screen. Data for the rad52 strain (AID 147);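 also: 0% = growth of vehicle-treated control cultures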; conditions: S. cerevisiae rad52 mutant growth inhibition, hits give high values
# Method in brief: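 Here a repair-compromised yeast strain receives each compound; its growth is then quantified and normalised to vehicle-only controls.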
# [16] = at 5.0 µM (retest, dose inferred, filed as 0.5)
# [17] = at 50.0 µM (retest, dose inferred, filed as 5.0)
structure (smiles),measurement,setting,value
CC1(C)C(C=O)=CCC1CC(N)=O (stereo unspecified),growth inhibition,[1]; at 1.2 µM,-1%
same,growth inhibition,[1]; at 3.7 µM,0%
same,growth inhibition,[1]; at 11.0 µM,2%
same,growth inhibition,[1]; at 33.0 µM,3%
same,growth inhibition,[1]; at 100.0 µM,29%
same,growth inhibition,[2]; at 1.2 µM,1%
same,growth inhibition,[2]; at 3.7 µM,-2%
same,growth inhibition,[2]; at 11.0 µM,0%
same,growth inhibition,[2]; at 33.0 µM,20%
same,growth inhibition,[2]; at 100.0 µM,93% (active)
same,growth inhibition,[3]; at 1.2 µM,-1%
same,growth inhibition,[3]; at 3.7 µM,-1%
same,growth inhibition,[3]; [16],-2%
same,growth inhibition,[3]; at 11.0 µM,-1%
same,growth inhibition,[3]; at 33.0 µM,1%
same,growth inhibition,[3]; [17],43%
same,growth inhibition,[3]; at 50.0 µM,98.5% (active)
same,growth inhibition,[3]; at 100.0 µM,40%
same,growth inhibition,[4]; at 1.2 µM,0%
same,growth inhibition,[4]; at 3.7 µM,2%
same,growth inhibition,[4]; [16],4%
same,growth inhibition,[4]; at 11.0 µM,1%
same,growth inhibition,[4]; at 33.0 µM,7%
same,growth inhibition,[4]; [17],39%
same,growth inhibition,[4]; at 50.0 µM,98% (active)
same,growth inhibition,[4]; at 100.0 µM,96% (active)
same,growth inhibition,[5]; at 1.2 µM,-3%
same,growth inhibition,[5]; at 3.7 µM,-2%
same,growth inhibition,[5]; at 11.0 µM,-3%
same,growth inhibition,[5]; at 33.0 µM,6%
same,growth inhibition,[5]; at 100.0 µM,99% (active)
same,growth inhibition,[6]; [16],-3%
same,growth inhibition,[6]; [17],-2%
same,growth inhibition,[6]; at 50.0 µM,87.3% (active)
same,growth inhibition,[7]; at 1.2 µM,-5%
same,growth inhibition,[7]; at 3.7 µM,-2%
same,growth inhibition,[7]; at 11.0 µM,-1%
same,growth inhibition,[7]; at 33.0 µM,-2%
same,growth inhibition,[7]; at 100.0 µM,12%
same,growth inhibition,[8]; [16],-3%
same,growth inhibition,[8]; [17],4%
same,growth inhibition,[8]; at 50.0 µM,38.4%
same,growth inhibition,[9]; at 1.2 µM,-3%
same,growth inhibition,[9]; at 3.7 µM,-7%
same,growth inhibition,[9]; [16],-19%
same,growth inhibition,[9]; at 11.0 µM,-2%
same,growth inhibition,[9]; at 33.0 µM,-5%
same,growth inhibition,[9]; [17],-8%
same,growth inhibition,[9]; at 50.0 µM,99.2% (active)
same,growth inhibition,[9]; at 100.0 µM,93% (active)
same,growth inhibition,[10]; at 1.2 µM,-1%
same,growth inhibition,[10]; at 3.7 µM,1%
same,growth inhibition,[10]; at 11.0 µM,4%
same,growth inhibition,[10]; at 33.0 µM,9%
same,growth inhibition,[10]; at 100.0 µM,83% (active)
same,growth inhibition,[11]; at 1.2 µM,2%
same,growth inhibition,[11]; at 3.7 µM,0%
same,growth inhibition,[11]; at 11.0 µM,4%
same,growth inhibition,[11]; at 33.0 µM,9%
same,growth inhibition,[11]; at 100.0 µM,96% (active)
same,growth inhibition,[12]; at 1.2 µM,-1%
same,growth inhibition,[12]; at 3.7 µM,4%
same,growth inhibition,[12]; at 11.0 µM,6%
same,growth inhibition,[12]; at 33.0 µM,23%
same,growth inhibition,[12]; at 100.0 µM,99% (active)
same,growth inhibition,[13]; [16],-6%
same,growth inhibition,[13]; [17],71% (active)
same,growth inhibition,[13]; at 50.0 µM,88.7% (active)
same,growth inhibition,[14]; at 1.2 µM,0%
same,growth inhibition,[14]; at 3.7 µM,0%
same,growth inhibition,[14]; at 11.0 µM,22%
same,growth inhibition,[14]; at 33.0 µM,6%
same,growth inhibition,[14]; at 100.0 µM,54%
O=S1(=O)c2ccccc2N=C(c2ccccc2Cl)CC1c1ccc(F)cc1 (stereo unspecified),growth inhibition,[15]; at 1.2 µM,21%
same,growth inhibition,[15]; at 3.7 µM,24%
same,growth inhibition,[15]; at 11.0 µM,28%
same,growth inhibition,[15]; at 33.0 µM,35%
same,growth inhibition,[15]; at 100.0 µM,34%
same,growth inhibition,[2]; at 1.2 µM,-23%
same,growth inhibition,[2]; at 3.7 µM,-22%
same,growth inhibition,[2]; at 11.0 µM,0%
same,growth inhibition,[2]; at 33.0 µM,15%
same,growth inhibition,[2]; at 100.0 µM,24%
same,growth inhibition,[3]; at 1.2 µM,-39%
same,growth inhibition,[3]; at 3.7 µM,-34%
same,growth inhibition,[3]; [16],-7%
same,growth inhibition,[3]; at 11.0 µM,-18%
same,growth inhibition,[3]; at 33.0 µM,17%
same,growth inhibition,[3]; [17],29%
same,growth inhibition,[3]; at 50.0 µM,18.3%
same,growth inhibition,[3]; at 100.0 µM,13%
same,growth inhibition,[4]; at 1.2 µM,-52%
same,growth inhibition,[4]; at 3.7 µM,-27%
same,growth inhibition,[4]; [16],-22%
same,growth inhibition,[4]; at 11.0 µM,-29%
same,growth inhibition,[4]; at 33.0 µM,0%
same,growth inhibition,[4]; [17],-10%
same,growth inhibition,[4]; at 50.0 µM,-10.2%
same,growth inhibition,[4]; at 100.0 µM,-27%
same,growth inhibition,[5]; at 1.2 µM,-32%
same,growth inhibition,[5]; at 3.7 µM,-47%
same,growth inhibition,[5]; at 11.0 µM,-25%
same,growth inhibition,[5]; at 33.0 µM,-3%
same,growth inhibition,[5]; at 100.0 µM,-6%
same,growth inhibition,[6]; [16],-5%
same,growth inhibition,[6]; [17],-8%
same,growth inhibition,[6]; at 50.0 µM,61%
same,growth inhibition,[7]; at 1.2 µM,-9%
same,growth inhibition,[7]; at 3.7 µM,-8%
same,growth inhibition,[7]; at 11.0 µM,-10%
same,growth inhibition,[7]; at 33.0 µM,-1%
same,growth inhibition,[7]; at 100.0 µM,-13%
same,growth inhibition,[8]; [16],17%
same,growth inhibition,[8]; [17],16%
same,growth inhibition,[8]; at 50.0 µM,31.5%
same,growth inhibition,[9]; at 1.2 µM,-4%
same,growth inhibition,[9]; at 3.7 µM,-16%
same,growth inhibition,[9]; [16],-20%
same,growth inhibition,[9]; at 11.0 µM,-5%
same,growth inhibition,[9]; at 33.0 µM,-2%
same,growth inhibition,[9]; [17],56%
same,growth inhibition,[9]; at 50.0 µM,3.25%
same,growth inhibition,[9]; at 100.0 µM,13%
same,growth inhibition,[10]; at 1.2 µM,-6%
same,growth inhibition,[10]; at 3.7 µM,-8%
same,growth inhibition,[10]; at 11.0 µM,-20%
same,growth inhibition,[10]; at 33.0 µM,7%
same,growth inhibition,[10]; at 100.0 µM,25%
same,growth inhibition,[11]; at 1.2 µM,-17%
same,growth inhibition,[11]; at 3.7 µM,-10%
same,growth inhibition,[11]; at 11.0 µM,-8%
same,growth inhibition,[11]; at 33.0 µM,13%
same,growth inhibition,[11]; at 100.0 µM,7%
same,growth inhibition,[13]; [16],-26%
same,growth inhibition,[13]; [17],81% (active)
same,growth inhibition,[13]; at 50.0 µM,72.5% (active)
same,growth inhibition,[14]; at 1.2 µM,-3%
same,growth inhibition,[14]; at 3.7 µM,2%
same,growth inhibition,[14]; at 11.0 µM,18%
same,growth inhibition,[14]; at 33.0 µM,36%
same,growth inhibition,[14]; at 100.0 µM,22%

# Reference: PubChem BioAssay (NCI)
